Several values for one entry are separate records, joined by “and”; a condition that tells them apart may be missing. Equal entries are not always repeated. The whole screen tested about 320,000 compounds, of which about 22,000 (6.9%) were called active. Where a call stands in place of a potency, no number is given. Another 27% or so got no clear call; they are omitted. This is one part of a sample in which actives are shown more often than they occur. The call rests on the fitted dose curve; in most records, active means well fitted inhibition curve with a large enough effect; inconclusive means small, poorly fitted or top-dose-only effect, or another doubt; inactive means no such curve, though single readings can be large or run the other way. A structure can be active in one record and inactive in another.
Potency means the concentration at half of the fitted maximal effect.

This assay can be described thus: Primary qHTS for delayed death inhibitors of the malarial parasite plastid, 96 hour incubation. The conditions noted are these: P. falciparum luciferase reporter growth; series mostly up to 28.7 µM. The essentials:
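Parasite growth measured via integrated firefly luciferase reporter in P. falciparum. Infected erythrocytes at 2% hematocrit, 0.05% parasitemia final were treated 96 hours at 37 C under 5% CO2, and luminescence was read.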
`CC(=O)NC(Cc1c[nH]c2ccccc12)C(=O)NCCc1ccccc1` (stereo not drawn): the Potency result was “inactive”.
As to `Cc1cc(C)c(C(=O)CSc2nc(C)cc(=O)[nH]2)c(C)c1`, the Potency entry was “inactive”.
The entry for `COc1ccc(-c2nn(-c3ccccc3)cc2/C=C\C(=O)Nc2ccc(C(=O)O)cc2)cc1` is “inactive”; for `CCCn1cc(SCC(N)=O)c2ccccc21` it is “inactive”.
As for `O=C(CN1C(=O)S/C(=C\c2ccccc2Cl)C1=O)NC1C=CS(=O)(=O)C1` (stereo not drawn), the Potency entry is “inactive”.
For the compound `CCOc1ccc(N/C=C/C(=O)c2ccccc2)cc1`, the Potency entry was “inactive”.
The value for `Cc1ccc(NC(=O)N2CCC(c3nc4c(nnn4Cc4c(F)cccc4Cl)c(=O)[nH]3)CC2)cc1` was 9.28 µM (active).
Take `O=C(Nc1cccc(-c2cccc(Cl)c2)c1)C1CCN(C2CCC2)CC1`: the Potency was 10.4 µM (active).
With `Cc1ccc(NC(=O)CSc2nn3c(=O)c(C)nnc3s2)cc1Cl`, the Potency was 9.28 µM (active).
Take `CC(C)c1ccc(NC(=O)COC(=O)c2ccc(CN3CCCC3=O)cc2)cc1`: the Potency result was “inactive”.
In the case of `O=C1OC(/C=C/c2ccccc2)=NC/1=C/c1ccco1`, the Potency result is “inactive”.
The entry for `COC(=O)c1ccc(S(=O)(=O)NCc2ccccc2)n1C` is “inactive”; for `Cc1cc(C)nc(SCC(=O)c2ccc(Cl)cc2)n1` it is “inactive”.
Regarding `Cc1ccc(C(=O)N2CCC(n3nccc3NC(=O)Nc3cccc(F)c3)CC2)cn1`, the Potency entry was “inactive”.
For `O=C(NCc1ccco1)C1CCCN(S(=O)(=O)c2ccccc2)C1` (stereo not drawn), the Potency entry was “inactive”.
As for `CC1CC(=O)Nc2ccccc2N1C(=O)COc1ccc2cc(Br)ccc2c1` (stereo not drawn), the Potency result is “inactive”.
For the compound `CCOC(=O)c1ccc(NC(=O)c2ccc(NC(=O)C3CCCO3)cc2)cc1` (stereo not drawn), the Potency result was “inactive”.
As for `COc1ccc(C2C(C(C)=O)=C(O)C(=O)N2Cc2cccnc2)cc1` (stereo not drawn), the Potency entry was “inactive”.
In the case of `Cc1cc(C)nc(N2CCC(C(=O)Nc3ccc4c(c3)OCCO4)CC2)n1`, the Potency was 9.28 µM (active).
As for `CC(C)=N/N=C1/NC(=O)C(Cc2ccccc2)S1` (stereo not drawn), the Potency entry was “inactive”.
As to `CCOC(=O)c1nnn(-c2nc(OC)nc(N(C)C)n2)c1-c1ccccc1`, the Potency is 2.33 µM (active).
For the compound `Cc1ccc(O)c(/C=N/NC(=O)COc2ccc3c(C)cc(=O)oc3c2)c1`, the Potency was 10.4 µM (active).
On to `COc1ccc(OC)c(-c2csc(-c3cccs3)n2)c1`, for which the Potency entry is “inactive”.
The entry for `O=C(NCCCN1CCOCC1)c1cc(-c2cccc(O)c2)on1` is “inactive”.
As for `COc1cc(-c2n[nH]c(=S)n2Cc2ccccc2)cc(OC)c1OC`, the Potency entry was “inactive”.
As to `CC(=O)[C@@]12O[C@@H]1C[C@H]1[C@@H]3CC[C@H]4C[C@@H](O)CC[C@]4(C)[C@H]3CC[C@@]12C`, the Potency result was “inactive”.
Regarding `Cc1noc(C)c1CSCC(=O)Nc1ccc(Br)cc1Cl`, the Potency result was “inactive”.
As to `CCOC(=O)N1CCN(C(=O)C2CC(c3ccc(F)cc3)=NO2)CC1` (stereo not drawn), the Potency is 4.65 µM (active).
With `NC(=S)Nc1c(Cl)cccc1Cl`, the Potency result is “inactive”.
On to `CC(=O)Oc1ccc(N(C(C)=O)S(=O)(=O)c2ccc3ccccc3c2)cc1Br`, for which the Potency result is “inactive”.
The entry for `O=C(N[C@@H](Cc1c[nH]c2ccccc12)C(=O)O)OCC1c2ccccc2-c2ccccc21` is “inactive”; for `NS(=O)(=O)c1ccccc1NC(=O)c1c(O)c2ccccc2[nH]c1=O` it is “inactive”; for `COc1ccc(S(=O)(=O)N2CCOC23CCN(S(=O)(=O)c2ccc([N+](=O)[O-])cc2)CC3)cc1` it is 11.7 µM (active).
As to `Cc1ccc(SCCC(=O)NCc2ccccn2)cc1`, the Potency entry is “inactive”.
As to `COc1ccc(-n2c(-c3ccccc3)nc3ccccc3c2=O)cc1`, the Potency result is “inactive”.
As to `COCCNc1nnc(SCC(=O)NNC(=O)c2ccco2)s1`, the Potency result was “inactive”.
In the case of `COc1ccccc1CC(=O)Nc1ccc(S(=O)(=O)N2CCCC2)cc1`, the Potency entry was “inactive”.
For the compound `O=C(O)Cc1sc(-c2ccc(C(=O)O)cc2)nc1-c1ccccc1`, the Potency result is “inactive”.
For `CC1CCCCC1NC(=O)CSc1nnc(-c2ccncc2)n1CCCN(C)C` (stereo not drawn), the Potency result was “inactive”.
Turning to `O=C(NCc1ccncc1)C1CCCN(S(=O)(=O)c2ccc(Br)cc2)C1` (stereo not drawn), the Potency entry was “inactive”.
The value for `O=C(Cn1c(-c2cscn2)nc2ccccc21)Nc1ccc(Cl)cc1` was “inactive”; that for `CC1CCCCN1C(=S)NCc1ccccc1` (stereo not drawn) was “inactive”.
The entry for `COc1ccc(C(=O)N[C@H](C(=O)NCc2ccccc2)C(C)C)cc1` is “inactive”.
In the case of `Cc1ccc(C)c(NC(=O)C(OC(=O)c2ccc(C)s2)c2ccccc2)c1` (stereo not drawn), the Potency is 2.94 µM (active).
As for `Cc1ccc(CN2CCN(c3ncccn3)CC2)c(C)c1`, the Potency result is “inactive”.
With `COC(=O)[C@H](Cc1ccccc1)NC(=O)Nc1ccc(OC)cc1`, the Potency result was “inactive”.
As for `CN(Cc1ccccc1)S(=O)(=O)c1nnc(NC(=O)c2ccccc2F)s1`, the Potency result was “inactive”.
The figure for `CNC(=O)C1CCN(S(=O)(=O)c2c(C)noc2/C=C/c2cccc(C)c2)CC1` is 10.4 µM (active).
`Cc1cc(C)nc(SCc2ccccc2C#N)n1`: the Potency entry is “inactive”.
In the case of `O=C(O)CCn1c(Cc2ccccc2)nc2ccccc21`, the Potency entry is “inactive”.
In the case of `COc1ccccc1NC(=O)CCC(=O)OC(C)C(=O)c1ccccc1` (stereo not drawn), the Potency entry is “inactive”.
Consider `Cc1cccn2c(=O)c3cc(C(=O)NC4CCCCC4)sc3nc12`, for which the Potency entry is “inactive”.
For the compound `O=c1cc(Cl)c2ccccc2n1-c1ccccc1`, the Potency entry is “inactive”.
As to `CCCN(C(=O)c1nc2nccc(C)n2n1)c1c(N)n(Cc2ccccc2)c(=O)[nH]c1=O`, the Potency result was “inactive”.
As to `Cc1cc(NC(=O)CSc2nnc(-c3ccc(Cl)s3)o2)no1`, the Potency entry is “inactive”.
The entry for `CC(=O)NC(CC(=O)Nc1cccc(S(=O)(=O)N2CCCC2)c1)c1ccccc1` (stereo not drawn) is “inactive”; for `CSc1cccc(NC(=O)CN2C(=O)COc3ccc(S(=O)(=O)N4CCOCC4)cc32)c1` it is “inactive”; for `COc1ccc(F)c(-c2nc(CN3CCC(c4ccccc4)CC3)c(C)o2)c1` it is “inactive”.
On to `COc1ccc(CNC(=O)CN(Cc2ccccc2Cl)C(=O)c2csnn2)cc1`, for which the Potency result was “inactive”.
Turning to `N=c1c2c3c(sc2ncn1N)CCCCC3`, the Potency was 3.7 µM (active).
As for `O=C(NC1(C(F)(F)F)NC(=O)N(C2CCCCC2)C1=O)c1ccco1` (stereo not drawn), the Potency entry is “inactive”.
In the case of `CC(=O)NS(=O)(=O)c1ccc(NC(=O)/C=C/c2ccccc2Cl)cc1`, the Potency entry is “inactive”.
Turning to `COc1ccc(C2/C(=C(/O)c3ccccc3)C(=O)C(=O)N2c2ncccn2)cc1OC` (stereo not drawn), the Potency entry was “inactive”.
For `COc1ccc(C2N=C(N)N=C(N)N2c2ccccc2)cc1OC` (stereo not drawn), the Potency was 2.62 µM (active).
For the compound `O=C(Cn1c(=O)n(Cc2ccco2)c(=O)c2ccccc21)NCC1CCCO1` (stereo not drawn), the Potency entry is “inactive”.
As to `Cc1noc(C)c1C(=O)NCC1COc2ccccc2O1` (stereo not drawn), the Potency result was “inactive”.
In the case of `CCOCCCNC(=O)C(NC(=O)CNC(=O)c1ccccc1)c1ccc(C)cc1` (stereo not drawn), the Potency was 9.28 µM (active).
The entry for `O=C(NCCCn1ccnc1)c1cc2c(s1)CCCC2` is “inactive”.
Turning to `Cc1cccc(C(=O)OCC(=O)Nc2ccc(F)cc2)c1`, the Potency entry was “inactive”.
In the case of `O=C(OCc1ccc([N+](=O)[O-])cc1)C1CC(=O)N(Cc2ccccc2Cl)C1` (stereo not drawn), the Potency entry was “inactive”.
Regarding `O=C(N/N=C/c1sc(N2CCCCC2)nc1-c1cccs1)c1cccnc1`, the Potency is 2.08 µM (active).
Turning to `O=S(=O)(NC1CCCCC1N1CCC(O)CC1)c1ccc(Cl)cc1` (stereo not drawn), the Potency result was “inactive”.
The figure for `O=C(CSc1nc2ccccc2[nH]1)Nc1nc(-c2ccccc2)c(-c2ccccc2)o1` is 13.1 µM (active).
Take `CCc1cc2c(=O)n(-c3ccccc3)c(SCC(=O)O)nc2s1`: the Potency result was “inactive”.
For `C=CCNc1scc(-c2ccccc2)[n+]1CC=C`, the Potency entry was “inactive”.
With `Cc1cccc(NS(=O)(=O)c2cc(Cl)ccc2Cl)n1`, the Potency is 2.94 µM (active).
With `O=C(NCc1cccc(C(F)(F)F)c1)c1cccc(S(=O)(=O)N2CCN(Cc3ccccc3)CC2)c1`, the Potency entry was “inactive”.
On to `Cc1cc(OCC(=O)Nc2c(C)n(C)n(-c3ccccc3)c2=O)ccc1[N+](=O)[O-]`, for which the Potency entry is “inactive”.
The value for `COC(=O)c1c(C)oc(C)c1S(=O)(=O)Nc1ccc(C(C)C)cc1` was “inactive”; that for `O=C(CN1C(=O)c2cccnc2Oc2ccc(Cl)cc21)Nc1ccc(F)cc1` was “inactive”; that for `CCOC(=O)C1CCN(S(=O)(=O)c2c(C)noc2C)CC1` was “inactive”.
As to `NC(=O)C1(C(N)=O)OC1c1ccc(Cl)cc1Cl` (stereo not drawn), the Potency entry is “inactive”.
Take `CC(C)(C)c1ccc(C(=O)N2CCC(C(=O)N3CCCCC3)CC2)cc1`: the Potency entry was “inactive”.
The entry for `O=S(=O)(Nc1ccc(Cl)cn1)c1cnc(Cl)c(Br)c1` is “inactive”; for `COC(=O)c1ccc(NS(=O)(=O)c2cc3c4c(c2)C(C)C(=O)N4CCC3)cc1` (stereo not drawn) it is “inactive”; for `COc1ccc2c(c1)c(C(=O)N/N=C/c1cccs1)c(C)n2C` it is “inactive”.
Turning to `CCCCCCCNC(=O)C1(CC2CC(c3cccc(Br)c3)=NO2)CCN(C(=O)c2cc(OCC)c(OCC)c(OCC)c2)CC1` (stereo not drawn), the Potency is 0.329 µM (active).
Regarding `CC(=O)N(CC(O)CO)c1c(I)c(C(=O)NCC(O)CO)c(I)c(C(=O)NCC(O)CO)c1I` (stereo not drawn), the Potency entry is “inactive and 13.5 µM (active)”.
As for `O=C(/C=C\c1cn(-c2ccccc2)nc1-c1cccs1)N1CCOCC1`, the Potency was 10.4 µM (active).
The entry for `CCOc1ccccc1C1CC(c2ccccc2)Nc2nc(N)nn21` (stereo not drawn) is “inactive”; for `COc1ccc(C2CC(c3cccs3)=NN2C(=O)CCC(=O)O)cc1OC` (stereo not drawn) it is 2.62 µM (active); for `CCN(C(=O)CSc1nc(N)cc(=O)[nH]1)C1CCS(=O)(=O)C1` (stereo not drawn) it is “inactive”.
As for `COc1ccc(-n2nc(C(=O)NCC(=O)N3CCC(C(N)=O)CC3)c3ccccc3c2=O)cc1OC`, the Potency result was “inactive”.
The value for `C=CCSc1ccc(S(=O)(=O)N2CCN(C)CC2)cn1` was “inactive”; that for `CCCc1nnc(NC(=O)CCC(=O)NC2CC2)s1` was “inactive”; that for `COc1cc(C(=O)NCC(=O)N2CC=C(c3ccccc3)CC2)cc(OC)c1OC` was “inactive”.
As for `COc1ccc2c(C)c(CCC(=O)NC3CC3)c(=O)oc2c1C`, the Potency was 4.15 µM (active).
Regarding `CCCCc1ccc(NC(=O)CN2C(=O)NC(Cc3ccccc3)C2=O)cc1` (stereo not drawn), the Potency entry was “inactive”.
On to `CCc1ccc(C(=O)COC(=O)c2ccco2)cc1`, for which the Potency result was “inactive”.
Consider `COC(=O)c1ccc(COC(=O)c2c(C)nn(Cc3ccccc3Cl)c2Cl)o1`, for which the Potency result was “inactive”.
Regarding `CC(OC(=O)C1CC(=O)N(Cc2ccccc2)C1)C(=O)Nc1ccccc1[N+](=O)[O-]` (stereo not drawn), the Potency entry was “inactive”.
`COc1ccc(OCC(=O)Nc2ccc(NC(=O)c3ccco3)c(C)c2)cc1`: the Potency entry is “inactive”.
As for `Cc1ccc(OCc2n[nH]c(=S)n2-c2ccccc2)cc1`, the Potency entry is “inactive”.

The values are drawn from PubChem BioAssay AID504834 (National Center for Advancing Translational Sciences (NCATS), 2011).
